Compound activity (PubChem BioAssay)
HPGD inh – inhibitors of human 15-hydroxyprostaglandin dehydrogenase (HPGD). P15428. purified HPGD, NADH fluorescence kinetic, PGE2 substrate. Potency, µM, inactives show top-dose activity change, negative = inhibition, most hits filed as inhibitors. actives 4.3% (n = 150,000). AID 894; active = well fitted inhibition curve with a large enough effect, not every such curve was filed as active; inconclusive = small, poorly fitted or top-dose-only effect, or another doubt; inactive = no such curve, though single readings can be large or run the other way
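NADH formation kinetics: reaction with 30 uM PGE2 and 1 mM NAD+ (final), 20 nM enzyme, Tris-HCl pH 8 with Tween 20, after 15 min compound preincubation at room temperature. Fluorescence change, last versus first of five reads.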
Tau fibril FP – tau fibrillization inhibition (FP). K18 P301L tau heparin fibrillization, Alexa594 FP, 6 h. actives 0.39% (n = 280,000). Potency, µM (highest dose often 57.7 µM), without a hit: at the top dose activity, negative = inhibition, most hits filed as inhibitors. P10636; note: nearly all actives have a fitted effect of over 55% in size
Target sequence (P10636 561-689 P618L limits assumed): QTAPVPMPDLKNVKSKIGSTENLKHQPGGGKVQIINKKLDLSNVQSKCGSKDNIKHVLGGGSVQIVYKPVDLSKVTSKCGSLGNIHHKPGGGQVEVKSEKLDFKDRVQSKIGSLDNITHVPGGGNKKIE
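Human tau K18 […] P301L fragment, 15 uM unlabeled plus 0.24 uM Alexa 594-labeled tau (final), with compound and 20 uM heparin in 100 mM sodium acetate pH 7; 6 hr at 37 C, then Alexa 594 FP read.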
NPSR antag – antagonists of human neuropeptide S receptor cAMP signaling; CHO-NPSR cells, cAMP TR-FRET, antagonist mode; Potency, µM (top dose mostly 38.3 µM), for inactives: at the highest dose activity change, negative = inhibition, usual class: inhibitors; Q6W5P4; actives 1% (n = 220,000); note: nearly all actives have a fitted effect of over 50% in size
Target sequence (Q6W5P4 whole entry, looked up): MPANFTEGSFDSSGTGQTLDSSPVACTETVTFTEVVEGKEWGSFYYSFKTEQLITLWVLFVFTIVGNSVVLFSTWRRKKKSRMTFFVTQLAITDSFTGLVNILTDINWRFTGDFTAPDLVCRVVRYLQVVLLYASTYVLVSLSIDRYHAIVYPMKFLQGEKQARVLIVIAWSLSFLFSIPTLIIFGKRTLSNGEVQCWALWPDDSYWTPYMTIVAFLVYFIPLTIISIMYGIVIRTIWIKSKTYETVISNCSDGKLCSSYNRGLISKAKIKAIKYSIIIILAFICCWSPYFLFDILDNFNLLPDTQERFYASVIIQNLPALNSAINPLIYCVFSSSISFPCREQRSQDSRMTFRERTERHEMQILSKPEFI
Tau fluor counter – counter-screen for tau fibril formation inhibitors. tau K18 P301L Alexa594 fluorescence, heparin fibrillization. Potency, µM (doses to about 57.7 µM), for the others: at the top dose activity change, negative = decrease. actives 0.93% (n = 280,000). AID 1463; note: nearly all actives have a fitted effect of over 55% in size
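Human tau K18 P301L (15 uM unlabeled, 0.24 uM Alexa 594-labeled) in 100 mM sodium acetate pH 7 with 20 uM heparin, 6 hr at 37 C. ThT 30 uM added, 1 hr ambient; Alexa 594 FP and total fluorescence read at 555/632 nm.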
ALDH1A1 block – inhibitors of human aldehyde dehydrogenase 1A1; P00352; Purified ALDH1A1, NADH fluorescence, propionaldehyde substrate; Potency, µM (highest dose often 75.3 µM), without a hit: at the highest dose activity, negative = inhibition, usual class: inhibitors; actives 7.3% (n = 220,000); active = well fitted inhibition curve with a large enough effect, not every such curve was filed as active; inconclusive = small, poorly fitted or top-dose-only effect, or another doubt; inactive = no such curve, though single readings can be large or run the other way;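 note: plate controls were no enzyme wells and a reference inhibitor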
Tau ThT inhib – inhibitors of human tau fibril formation, thioflavin T binding; actives 2.1% (n = 270,000); recombinant tau K18 P301L (four-repeat tau fragment), heparin-induced fibrillization, ThT fluorescence; Potency, µM (series often up to 57.4 µM), for inactives: at the top dose activity, negative = inhibition, usual class: inhibitors; P10636; note: nearly all actives have a fitted effect of over 55% in size
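Tau K18 P301L fragment (15 uM unlabeled plus 0.24 uM Alexa 594-labeled) in 100 mM sodium acetate pH 7 with compound, fibrillization induced by 20 uM heparin for 6 hr at 37 C. Thioflavin T (30 uM) added, fluorescence read after 1 hr (ex 450, em 510 nm).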
An asterisk follows results filed as active; ? = inconclusive; . = not tested or not shown; [ ] = dose if it differs, or a comment. Compounds with a hit are over-represented: about 9.5% of the library has one in this group of screens. Unless noted, calls come from the whole dose curve; as a rule, active = well fitted curve in the direction sought with a large enough effect; inconclusive = small, poorly fitted or top-dose-only effect, or another doubt; inactive = no such curve, though single readings can be large; an effect the other way counts as inactive or inconclusive. Unless noted, % is set by controls: 0 for no effect and ±100 for the full control effect; potency is the fitted concentration of half-maximal effect.

SMILES | HPGD inh | Tau fibril FP | NPSR antag | Tau fluor counter | ALDH1A1 block | Tau ThT inhib
COc1ccc(/C=N/NC(=S)SC)cc1OC | . | 6% | ? | -23% | 10µM* | ?
COC(=O)C1(C(=O)OC)CC2=C[C@H](CC2=O)Cc2ccccc2[C@@H]1C[N+](=O)[O-] | -6% | -1% | . | -4% | -10% | -7%
O=C(NCCc1ccccc1)c1ccc(-c2ccccc2C(F)(F)F)o1 | ? | -3% | -6% | -22% | 25µM* | -19%
COc1ccc2c(Sc3ccc(C)cc3)c(C(=O)NCc3ccc(F)cc3)[nH]c2c1 | . | -1% | . | -6% | . | -1%
Cc1cccc(NC(=O)c2ccc(N3CCCCC3)c([N+](=O)[O-])c2)n1 | ? | 3% | -14%[46.1 µM] | -24% | 13µM* | ?
O=C(c1cc2ccccc2c(=O)o1)N1CCCc2ccccc21 | -5% | -2% | -7%[46.1 µM] | 1% | 4.5µM* | 1%
CC1(C)Cn2c(nnc2-c2ccccc2)S1 | 16µM* | -2% | 2%[46.1 µM] | -4% | 3% | 0%
O=C(Cn1c(=O)n(Cc2nc(-c3ccccc3)no2)c(=O)c2ccccc21)Nc1cccc(C(F)(F)F)c1 | . | 10µM* | . | ? | . | 19%
CCOCCCNS(=O)(=O)c1ccc(OC)c(Cl)c1Cl | -14% | 6% | -21%[46.1 µM] | 0% | 2.2µM* | 9%
CC(=O)N1CCc2cc(NS(=O)(=O)c3cccs3)ccc21 | 25µM* | 1% | -20%[46.1 µM] | -1% | -5% | -2%
Cc1ccc(NC(=O)C2CCCN2S(=O)(=O)c2ccc3c(c2)CCC(=O)N3)cc1Cl (stereo not drawn) | -6% | -9% | 1%[46.1 µM] | -13% | -11% | 0%
N#Cc1cn(Cc2ccncc2)c(=O)[nH]c1=O | . | 4% | 12% | 8% | 6% | 9%
CC(C)(C)OC(=O)NCc1ccc(NC(=O)c2nc[nH]c2C(=O)N[C@@H](Cc2ccccc2)C(=O)OC(C)(C)C)cc1 | . | 8.9µM* | -57% | ? | . | ?
COc1ccc(Oc2ncc3nc(-c4cccs4)c(=O)n(Cc4cccs4)c3n2)cc1 | -22% | . | . | . | 5% | .
CCOc1ccc(NC(=O)CSC2=Nc3ccccc3C3=NC(CC(=O)NCc4ccccc4OC)C(=O)N23)cc1 (stereo not drawn) | . | -3% | . | -12% | . | -2%
CCCCCOP(=O)(OCCCCC)C1(NS(=O)(=O)c2ccccc2)C=CC(=O)c2ccccc21 (stereo not drawn) | . | 1% | 10µM* | -9% | 6% | -22%
O=C(O)CN1C(=O)C2C3CC(C2C1=O)C1C(c2ccccc2)c2sc(=O)[nH]c2SC31 (stereo not drawn) | -2% | 7% | 14% | 0% | 9% | -6%
O=C(CN1CCC(Cc2ccccc2)CC1)Nc1ccc2c(c1)OCCO2 | -8% | -5% | -17%[46.1 µM] | -7% | 28µM* | -4%
COC(=O)c1c(CSc2cccc(C)c2)noc1C(=O)NCc1ccco1 | 11µM* | -10% | -18%[46.1 µM] | -23% | ? | ?
COc1cccc2cc(C(=O)Nc3ccc(CC(=O)O)cc3)c(=O)oc12 | . | 5% | . | -14% | . | ?
Cc1[nH]c2ccccc2c1/C=N/Nc1ccc([N+](=O)[O-])cc1 | . | 4% | -20%[46.1 µM] | -1% | -1% | 0%
C=CCNc1nc(Nc2ccc([N+](=O)[O-])cc2)nc(N2CCCC2)n1 | . | -14% | -55% | ? | 32µM* | ?
CC(C)OCC(O)CSc1ccccn1 (stereo not drawn) | 18µM* | 1% | -18%[46.1 µM] | 0% | -3% | 1%
Cc1ccc(C2(C)NC(=O)N(CC(=O)NC(=O)NC3CCCC3)C2=O)cc1 (stereo not drawn) | -4% | 5% | 9%[46.1 µM] | -2% | -7% | 0%
CCCC(=O)NC(=S)Nc1ccccc1C(F)(F)F | -14% | -1% | -21%[46.1 µM] | -4% | ? | -2%
O=C(C1CCCCC1)N1CCC(n2nnc3ccccc32)CC1 | -4% | 2% | -8%[46.1 µM] | 0% | 14µM* | -1%
COc1ccc2c(C)cc(SCC(=O)Nc3ccc(Cl)cn3)nc2c1 | -17% | 6% | ? | -10% | ? | -11%
CN(C)c1cc[n+](CC(=O)N2c3ccccc3Sc3ccccc32)cc1 | . | 4% | 3% | -1% | 8% | -13%
O=C(O)c1cc(N/N=C/c2ccc(N3CCOCC3)s2)ccc1Cl | ? | ? | -5% | ? | 2.8µM* | 11µM*
